# Shown are actives, neighbours in structure and some others; about 19% of the full set was active somewhere.
# HT1080 IDH1KD tx – HT-1080 IDH1 knockdown cell toxicity (counter line); HT-1080 IDH1 knockdown viability, ATP luminescence, 48 h; Potency, µM (top dose mostly 46.1 µM), inactives show at the top dose activity, negative = toxicity, actives largely listed as cytotoxic; 2% of 360,000 active; AID 686971;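 further: potency means the concentration at half of the fitted maximal effect; 0% = DMSO wells and -100% = cell-free medium wells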
#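 Using the IDH1-knockdown HT-1080 line run in the same batch and compound series as the NT line, viability after 48 h at 37 °C was determined by CellTiter-Glo luminescence and expressed as % activity.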
# IL1B secr inh – blocks inflammasome-driven IL-1 beta release. THP-1 LPS/ATP IL-1B secretion, AlphaLISA, 16 h; hits give low values. activity change, % at 57.5 µM. 4.7% of 360,000 active; in the data active means activity change below about -50%; inconclusive means mostly about -30% to -49%
#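 THP-1 cells pretreated 1 hr with compounds (up to 57.5 uM final), then stimulated with LPS (250 ng/mL final) plus ATP (1.25 mM final); secreted IL-1B measured by AlphaLISA after 16 hr, decreased signal indicating inhibition.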
# HT1080-NT tox – kills 2HG-producing HT-1080-NT fibrosarcoma cells | HT-1080-NT fibrosarcoma viability, CellTiter-Glo ATP luminescence, 48 h | Potency, µM (doses to about 46.1 µM), for inactives: at the highest dose activity, negative = less viability, actives largely listed as cytotoxic | 1.6% of 360,000 active;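 further: NT is the 2HG producing partner of a matched IDH1 knockdown line; potency means the concentration at half of the fitted maximal effect; 0% = DMSO-treated cells and -100% = media-only wells without cells; nearly all actives have a fitted effect of over 55% in size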
#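 Read-out is CellTiter-Glo luminescence after 10 minutes at room temperature, following 48 hours' compound treatment of HT-1080-NT cells (750 cells/well, RPMI, 5% FBS, 37 degrees C).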
# TDP1 cell noCPT – qHTS for Inhibitors of human tyrosyl-DNA phosphodiesterase 1 (TDP1): qHTS in cells in absence of CPT | 15% of 420,000 active | Potency, µM (doses to about 46.2 µM), for the others: at the highest dose activity change, negative = growth inhibition, usual class: inhibitors | DT40 Tdp1-/- hTDP1 cells, no CPT, ATP luminescence, 48 h; further: potency means the concentration at half of the fitted maximal effect; nearly all actives have a fitted effect of over 55% in size
#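 Growth kinetics read by CellTiter-Glo luminescence after ≥48 hr at 37 °C. Cells: DT40 Tdp1-/- stably carrying human TDP1, 400 per well, compound exposure in the absence of CPT (DMSO vehicle).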
# DT40 TDP1 CPT – DT40-hTDP1 cell growth loss with CPT; chicken DT40 Tdp1-/-;hTDP1 cells + 20 nM CPT, ATP luminescence, 48 h; Potency, µM (titrated, usually from 46.2 µM), for inactives: at the highest dose activity change, negative = growth inhibition, hits mostly inhibitors; 12% of 420,000 active; AID 686979; further: potency means the concentration at half of the fitted maximal effect; nearly all actives have a fitted effect of over 55% in size
#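 Chicken DT40 Tdp1-/- cells complemented with human TDP1, 400 cells/well, exposed to compounds plus 20 nM camptothecin for at least 48 h at 37 C; viability read as ATP content by CellTiter-Glo luminescence.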
# ELG1 DNA repair – inhibitors of ELG1-dependent DNA repair in HEK293T cells. Potency, µM (series often up to 46.1 µM), for the others: at the top dose activity change, negative = inhibition, actives largely listed as inhibitors. HEK293T ELG1-luciferase reporter, luminescence, 16 h; DNA damage induced by 5-fluorouridine. 2.3% of 330,000 active. AID 504467; further: potency means the concentration at half of the fitted maximal effect; nearly all actives have a fitted effect of over 55% in size
#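 In this reporter screen, reduction of luminescence relative to DMSO vehicle indicated activity. Compounds and 5-fluorouridine were added together to 2,000 cells per well, incubated for 16 hr at 37 °C, then developed with ONE-Glo.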
# Active calls of the source: *; ? = inconclusive; nt = no result given; [ ] = another dose, or the depositor's remark. Unless noted, the call rests on the fitted dose curve; in most records, active means well fitted curve in the direction sought with a large enough effect; inconclusive means small, poorly fitted or top-dose-only effect, or another doubt; inactive means no such curve, though single readings can be large; an effect the other way counts as inactive or inconclusive. Unless noted, on the % scale 0 is the no-effect control and ±100 the full control effect.
SMILES,HT1080 IDH1KD tx,IL1B secr inh,HT1080-NT tox,TDP1 cell noCPT,DT40 TDP1 CPT,ELG1 DNA repair
Cc1ccc(S(=O)(=O)NCCC(=O)NCCc2ccc(S(N)(=O)=O)cc2)cc1C,0%,-2,-5%,-23%,3.3µM*,4%
O=C(OCC(=O)c1ccc(Cl)s1)c1cnccn1,-1%,21,1%,1%,-4%,0%
C#CCOCCOCCOCCNc1nc(N2CCN(C(=O)CCCCCCCCCCNC(=O)Cn3cc(CCCCCN)nn3)CC2)nc(N2CCN(C(=O)CCCCCCCCCCNC(=O)[C@@H](CCSC)n3cc(CCO)nn3)CC2)n1,-15%,-60*,-12%,?,?,?
COc1ccc(S(=O)(=O)N2CCOCC2)cc1,nt,nt,nt,-3%,0%,nt
CC(C)OC(=O)c1c(-c2ccccc2)c(-c2ccccc2)nn(C)c1=O,nt,nt,nt,21µM*,?,nt
C=CCN(c1ccccc1)S(=O)(=O)c1cccc(C(=O)NCC(c2ccc(F)cc2)N2CCOCC2)c1 (stereo not given),-7%,4,1%,16µM*,13µM*,?
Cc1cc(-n2c(C)nc3ccccc3c2=O)ccc1NC(=O)c1cccc([N+](=O)[O-])c1C,nt,nt,nt,6.5µM*,13µM*,nt
COc1ccc(C(C(=O)NC2CCCC2)n2c(CSCCOc3ccccc3)nc3ccccc32)cc1 (stereo not given),-16%,7,-11%,?,?,nt
COc1ccccc1OCC(=O)NCC1CCCN(C(=O)c2cccc(C)c2)C1 (stereo not given),-1%,11,3%,?,-22%,nt
Cc1ccc(/C=C(\NC(=O)c2ccc(C)cc2)c2nc(=S)[nH][nH]2)cc1,-15%,-11,-11%,?,15µM*,?
CCN(CC(=O)Nc1c(F)cccc1F)C(=O)c1cccc(S(=O)(=O)N2CCCc3ccccc32)c1,-12%,22,-5%,16µM*,?,nt
COc1cc(OC)c(N(C)C(=O)CSc2c3c(nc4ccc(Cl)cc24)CCCC3)cc1Cl,nt,nt,nt,?,18µM*,nt
O=CC1=C(c2ccccc2)Oc2ccccc2O1,16µM*,-102*,?,?,?,3%
COc1ccc(NC(=O)N2CCCC(c3nc(-c4ccc(C(C)C)cc4)no3)C2)cc1 (stereo not given),?,-50*,11µM*,21µM*,?,?
CCS(=O)(=O)N1CCC(NC(=O)C(Cc2ccc(OC)c(OC)c2)NC(C)=O)CC1 (stereo not given),7%,10,8%,6%,-1%,-14%
COc1ccc2c(c1)C(CC(C)=O)N(c1ccc(-c3cnc(OC)nc3)cc1)C(c1ccsc1)=C2 (stereo not given),2%,13,0%,?,-15%,nt
Cc1ccc(C2(C)NC(=O)N(CC(=O)NCc3ccccc3Cl)C2=O)cc1 (stereo not given),-2%,-8,-10%,-20%,-6%,0%
Cc1ccc(N(Cc2ccccc2)C(=O)c2ccc(F)cc2)cc1,-8%,-28,-17%,?,21µM*,-2%
COC(=O)c1ccccc1NC(=O)C1COc2ccccc2O1 (stereo not given),2%,2,9%,-16%,2%,20%
CC(OC(=O)/C=C/c1ccc2ccccc2n1)C(=O)N(C)c1ccccc1 (stereo not given),13%,-2,9%,?,?,?
Cc1cc(C)cc(Cn2c3ccc(NC(=S)NC4CCCCC4)cc3c(=O)n2C)c1,1%,-15,-15%,?,23µM*,nt
COc1ccccc1CNC(=O)C(NS(=O)(=O)c1ccc2c(c1)CCN2C(C)=O)C(C)C (stereo not given),nt,nt,nt,-14%,-3%,nt
CCC/C=C/c1ccc(CN2C(CC(C)C)C(=O)N(Cc3cn(CCC4OCCCO4)nn3)CCS2(=O)=O)cc1 (stereo not given),?,?,-17%,23µM*,?,nt
CN(CCOc1cccc(C(F)(F)F)c1)Cc1ccccc1,-11%,5,-13%,?,?,10%
Fc1cccc(Cl)c1CNCc1cccnc1,19%,39,15%,0%,-9%,4%
SMILES,HT1080 IDH1KD tx,IL1B secr inh,HT1080-NT tox,TDP1 cell noCPT,DT40 TDP1 CPT,ELG1 DNA repair
COc1cc2nc(CN3CCN(S(=O)(=O)c4ccccc4[N+](=O)[O-])CC3)[nH]c(=O)c2cc1OC,?,?,-13%,?,?,nt
COc1cc(NC(=O)CSc2nc(-c3ccc(C(C)C)cc3)no2)cc(OC)c1,nt,nt,nt,?,-15%,nt
CC(NC(=O)CCSc1nc(-c2ccc3c(c2)OCO3)cc(C(F)(F)F)n1)c1ccccc1 (stereo not given),-11%,13,-1%,?,23µM*,?
COc1ccc(-c2oc3ccc(C)cc3c(=O)c2O)cc1OC,nt,nt,nt,?,12µM*,nt
CCC(C)CCN1C(Nc2ccccc2)=NC[C@@H]1CC(C)C (stereo not given in full),4%,-29,-1%,16µM*,16µM*,3%
COc1ccc(CCNC(=O)C2CCC(=O)N(CC3CCCCC3)C2)cc1 (stereo not given),-2%,8,-7%,-5%,?,-9%
O=C(NC(=S)Nc1ccccc1O)c1ccc(Cl)cc1Cl,?,-78*,-7%,29µM*,18µM*,?
Cc1ccc(S(=O)(=O)CCC(=O)c2ccc(O)cc2O)cc1,3%,-8,-4%,1.2µM*,1.8µM*,1%
Cc1cc(Cl)ccc1NC(=O)CN(c1ccccc1Br)S(C)(=O)=O,nt,nt,nt,-29%,?,nt
Nc1ccc2c(c1)C(=O)c1cc(Cl)c(Cl)cc1-2,1%,-7,0%,-13%,-14%,nt
COc1cccc(CNC(=O)CCn2ccc3cc(S(=O)(=O)N4CCC(C)CC4)ccc32)c1,-8%,?,-23%,-25%,?,-11%
CC1C/C(=N\NC(=S)NC(C)C)CC(C)(C)C1 (stereo not given),8%,59,16%,18µM*,10µM*,?
Cc1ccc(-c2noc(CCC(=O)NCCCN3CCN(c4cccc(Cl)c4)CC3)n2)cc1,?,-67*,?,8.2µM*,12µM*,?
CN(C)c1ccc(/C=C2\CCc3cc(N)ccc32)cc1,nt,nt,nt,-28%,5%,nt
CC(C)c1nc(SCC(=O)Nc2nc3c(s2)CCCC3)c2ccccc2n1,11µM*,-63*,?,11µM*,18µM*,-3%
Cc1ccc(CNc2ccc3c(c2)ncn3C(C)C)cc1,4%,?,2%,13µM*,12µM*,?
